Source: PubChem BioAssay (National Center for Advancing Translational Sciences (NCATS))
Vaccinia mCherry: inhibitors of vaccinia virus infection (mCherry reporter signal) | Potency, µM (highest dose often 36.5 µM), for the others: at the highest dose activity change, negative = inhibition, most hits filed as inhibitors | 310,000 compounds, 0.63% hits | Vaccinia virus mCherry reporter infection, fluorescence; calls by dose curve; tested in A549 cells; also: % is scaled to controls: 0 for no effect and ±100 for the full control effect; nearly all actives have a fitted effect of over 35% in size
NS1 inh: inhibitors of influenza NS1 protein function; Potency, µM (doses to about 46.1 µM), for the others: top-dose activity, positive = more growth; 270,000 compounds, 0.4% hits; AID 2326; calls by dose curve; also: actives are rising curves; nearly all actives have a fitted effect of over 50% in size
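In this qHTS, NS1 from influenza A is expressed in budding yeast, where it slows growth. Cells are switched from glucose to 2% galactose medium (pH 6.0, -URA), treated with compound, and growth recovery is read at OD600.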
HCV inhibitor: inhibitors of hepatitis C virus infection. Huh7.5.1 HCVcc-Cre infection, luciferase reporter, 44 h. 340,000 compounds, 3.4% hits. Potency, µM (doses to about 41.8 µM), inactives show at the highest dose activity change, negative = inhibition, actives largely listed as inhibitors. AID 651820; also: % is scaled to controls: 0 for no effect and ±100 for the full control effect
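Antiviral activity was scored by luciferase reporter output from cells infected with HCVcc-Cre (~0.5 moi) in presence of compound, 44 h infection period, cells seeded 1,000/well 4 h prior.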
Pf growth 48h: P. falciparum growth inhibition at 48 hours (one generation). 310,000 compounds, 5.9% hits. Potency, µM (titrated, usually from 28.7 µM), without a hit: at the top dose activity change, negative = inhibition, most hits filed as inhibitors. P. falciparum luciferase growth in erythrocytes, 48 h. AID 504832; also: % is scaled to controls: 0 for no effect and ±100 for the full control effect
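In quantitative HTS format, infected erythrocytes bearing luciferase-reporter parasites were treated for a single generation at 37 C. Luminescence after adding detection reagent served as the growth measure.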
VACV Venus inh: vaccinia inhibition (Venus reporter); Potency, µM (highest dose often 36.5 µM), for the others: at the top dose activity change, negative = inhibition, actives largely listed as inhibitors; 330,000 compounds, 0.46% hits; Vaccinia virus Venus reporter expression, fluorescence; calls by dose curve; tested in A549 cells; also: % is scaled to controls: 0 for no effect and ±100 for the full control effect; nearly all actives have a fitted effect of over 30% in size
Pf growth 96h: inhibits malaria parasite growth, 96 h; Potency, µM (top dose mostly 28.7 µM), without a hit: at the highest dose activity change, negative = inhibition, actives largely listed as inhibitors; P. falciparum luciferase reporter growth, 96 h; 320,000 compounds, 6.9% hits; AID 504834; also: % is scaled to controls: 0 for no effect and ±100 for the full control effect
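Delayed-death screen, second-generation endpoint: infected erythrocytes, 2% hematocrit, 0.05% parasitemia final; 96 hours at 37 C, 5% CO2; luciferase detection reagent; luminescence decrease equals reduced growth.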
Active calls of the source: *; i = inactive; u = inconclusive; x = not tested or not shown; [ ] = dose if it differs, or a comment. Only some compounds are listed: those with a hit (about 11% of all), similar ones and a draw of the others. Unless noted, calls follow the shape of the dose curve; as a rule, active = well fitted inhibition curve with a large enough effect; inconclusive = small, poorly fitted or top-dose-only effect, or another doubt; inactive = no such curve, though single readings can be large or run the other way. Potency is read from the fitted curve at half-maximal effect.

SMILES	Vaccinia mCherry	NS1 inh	HCV inhibitor	Pf growth 48h	VACV Venus inh	Pf growth 96h
CCc1ccc(OCC(=O)NC(NC(=S)Nc2ccccc2)C(Cl)(Cl)Cl)cc1 (configuration not stated)	u	3%	u	13µM*	u	0%
O=[N+]([O-])c1cccc(-c2nn(-c3ccccc3)cc2CO)c1	x	1%	-21%	15%	x	0.47µM*
CCC(=O)N/C(=N/c1nc(C)cc(C)n1)Nc1ccc(OC)cc1	-11%	5%	21%	-19%	-6%	15µM*
Cc1[nH]c2ccccc2c1C(=O)CN1CCCC1	i	-6%	-18%	u	-3%	x
CCOC(=O)CSc1nc2cc(C(=O)NCc3ccco3)ccc2c(=O)n1-c1ccc(F)cc1	x	u	13%	6%	x	u
Cc1ccccc1N1CC(C(=O)Nc2ccc(Br)cc2)CC1=O (configuration not stated)	-8%	x	x	x	-8%	x
Cc1ccc(C)c(N2CCN(C(=O)CCCN3C(=S)NC(C)(C)CC3C)CC2)c1 (configuration not stated)	-9%	-12%	10µM*	u	-27%	u
OCCNC1=NCCN1	x	-3%	17%	1%	-14%	21%
O=C(Nc1ccccc1)N(CCN1CCOCC1)Cc1ccccc1F	x	1%	-9%	2%	-1%	1%
COc1cccc(CC2(CO)CCCN(Cc3ccc(C)s3)C2)c1 (configuration not stated)	-24%	-1%	0%	u	-10%	u
O=C1c2ccccc2C(=O)c2c1oc(C(F)(F)F)c2C(=O)c1ccccc1	4.5µM*	u	22µM*	u	3.2µM*	0.13µM*
Cc1cc(=O)nc2c3ccccc3n(C(C)C(=O)Nc3c(F)c(F)c(F)c(F)c3F)n12 (configuration not stated)	-9%	x	u	3.3µM*	-14%	0%
O=C(/C=C/c1ccccc1Cl)c1ccccc(=O)c1O	10µM*	-55%	u	5.2µM*	u	3.7µM*
COc1ccc(CC(=O)Nc2sc3c(c2C(N)=O)CCCC3)cc1	i	5%	u	x	-19%	-6%
CCCCOc1ccccc1NC(=O)Cn1c(-c2nonc2N)nc2ccccc21	4µM*	11%	u	-28%	u	x
OCCC1CN(Cc2ccc(-c3ccco3)cc2)CCN1Cc1ccsc1 (configuration not stated)	-14%	0%	-6%	u	-16%	29%
Nc1cc(=O)[nH]c(SCC(=O)Nc2cc(Cl)cc(Cl)c2)n1	-16%	10%	9%	9%	-1%	x
COc1ccc(C[C@@H]2CN3C(=NC[C@@H]3Cc3ccc(O)cc3)N2C[C@H](C)NC(=O)CCC2CCCCC2)cc1	-15%	2%	41%	1.2µM*	u	0.74µM*
CC(=O)Nc1c2c(nn1-c1ccc(C)cc1)CSC2	x	7%	6%	-6%	x	-30%
CCc1ccccc1NC(=O)Cn1c(-c2nonc2N)nc2ccccc21	6%	x	x	x	3%	x
Cc1c(C)c([N+](=O)[O-])c(C)c(C)c1N	-3%	x	29%	x	-5%	x
CC(=O)c1c(C)nn(-c2ccccc2)c1C	-8%	3%	2%	0%	0%	8%
COc1ccc(C(=O)c2c(NC(C)=O)sc3c2CCN(C(=O)OC(C)(C)C)C3)cc1	-26%	3%	-12%	8.3µM*	-4%	9.3µM*
CCn1c(SCc2ccc(Cl)c(Cl)c2)nnc1C(C)NC(=O)c1ccc(OC)cc1 (configuration not stated)	-7%	6%	-3%	-10%	22%	u
COc1ccc(NC(=O)CC2C(=O)NCCN2C(=O)c2ccc(Cl)cc2)cc1 (configuration not stated)	x	-4%	2%	29%	x	57%
SMILES	Vaccinia mCherry	NS1 inh	HCV inhibitor	Pf growth 48h	VACV Venus inh	Pf growth 96h
O=C(Nc1ccc(Cl)cn1)C1CCN(S(=O)(=O)c2cccs2)CC1	x	-3%	11µM*	-4%	x	7%
CC(=O)Nc1cccc(NC(=O)Cc2nc(-c3ccccc3)sc2-c2ccc(C)cc2)c1	u	u	-19%	u	-23%	u
CCOc1ccc(C2c3[nH]c4ccccc4c3C[C@H]3C(=O)N(C4CC4)CC(=O)N23)cc1OC (some centres not stated)	x	0%	-3%	9%[0.00184 µM]	x	u
O=C(Nc1cccc(C(=O)O)c1)Nc1ccc2c(c1)OCO2	i	u	16%	231%	-7%	-26%
FC(F)(F)c1ccnc(N2CCN(Cc3cnc(-c4ccccc4)[nH]3)CC2)c1	-15%[7.34 µM]	-3%	0%	-11%	-3%[7.34 µM]	-1%
Cc1ccc(Nc2nc(N)nc(CCl)n2)c(C)c1	x	5%	0.5µM*	u	x	-13%
CC(C)C[C@H]1CNC(=S)N1C[C@H]1CCCN1C[C@H](Cc1ccc(O)cc1)N1C[C@H](Cc2ccccc2)N(CCc2ccccc2)C1=S	8%	x	x	x	-17%	x
Oc1ccc(C[C@@H]2CNCCN2CCc2cc(C(F)(F)F)cc(C(F)(F)F)c2)cc1	14µM*	x	u	8.3µM*	10µM*	u
Cc1cc(C)nc(SCc2ccc(C(=O)N/N=C/c3cccc(O)c3O)cc2)n1	8.9µM*	-7%	13µM*	10µM*	u	4.7µM*
COc1cc(O)c(C(CCN2CCCC2)c2ccc(N(C)C)cc2)c(OC)c1 (configuration not stated)	-8%	-16%	-2%	2.9µM*	-14%	3.3µM*
CCOC(=O)/C=c1/s/c(=C\c2c(OC)ccc3ccccc23)c(=O)n1CC(=O)NCC1CCCO1 (configuration not stated)	u	x	u	x	-20%	x
COc1ccc(CN2CCCC(CO)(Cc3ccc(F)cc3F)C2)cc1 (configuration not stated)	u	20%	1%	-17%	-14%	10µM*
Cc1ccc(Cn2c(=N)n(CC(=O)c3ccccc3)c3ccccc32)cc1	x	14%	10µM*	u	x	39%
Cc1cc(C)c(C#N)c(SCc2nnc(-c3ccccc3[N+](=O)[O-])o2)n1	-20%	-7%	u	1%	-14%	u
CCCOc1ncnc2c1[nH]c1ccc(C)cc12	x	2%	13µM*	16%	x	349%
CC(=O)c1cc(C)ccc1OC(=O)c1cccnc1	x	1%	10%	-23%	u	9.3µM*
COc1ccc2ccccc2c1/C=N/NC(=O)c1cccc(Br)c1	-26%	-2%	u	6%	-6%	54%
Cc1ccc(-n2cc(CN3CCN(c4ccccn4)CC3)c(-c3ccc(F)cc3)n2)cc1	i	2%	u	9.3µM*	-9%	-12%
Cc1ccc(C)c(S(=O)(=O)N2CCN(C(C(=O)Nc3ccc(F)cc3)c3ccccc3)CC2)c1 (configuration not stated)	-13%	13%	6%	13µM*	-16%	54%
